# KB-V1 MDR tox – kills drug-selected multidrug resistant KB-V1 cells; KB-V1 MDR cells viability, CellTiter-Glo, 72 h; Potency, µM (titrated, usually from 46.1 µM), hits mostly cytotoxic; 3.4% of 400,000 active; AID 1347076; note: nearly all actives have a fitted effect of over 60% in size
#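 Following 72 h at 37 degrees C with compound, KB-V1 cell viability was read by CellTiter-Glo luminescence, medium being phenol-red-free DMEM plus 10% FBS; concentration-response parameters came from normalized, curve-fitted qHTS data.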
# KB-3-1 tox – KB-3-1 parental cell cytotoxicity; AID 1347075; KB-3-1 viability, CellTiter-Glo ATP luminescence, 72 h; Potency, µM (series often up to 46.1 µM), most hits filed as cytotoxic; 1.4% of 400,000 active; note: nearly all actives have a fitted effect of over 60% in size
#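 Cytotoxicity measured as CellTiter-Glo luminescence after 72 h at 37 C. Compound titrations were pinned onto drug-naive KB-3-1 parental adenocarcinoma cells grown in DMEM with 10% FBS, and normalized data fitted to concentration-response curves.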
# TDP1 cell CPT – growth inhibition of DT40 Tdp1-/-;hTDP1 cells with camptothecin (screen for TDP1 inhibitors) | chicken DT40 Tdp1-/-;hTDP1 cells + 20 nM CPT, ATP luminescence, 48 h | Potency, µM (series often up to 46.2 µM), inactives show at the highest dose activity change, negative = growth inhibition, hits mostly inhibitors | 12% of 420,000 active | AID 686979; note: nearly all actives have a fitted effect of over 55% in size
#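 Chicken DT40 Tdp1-/- cells complemented with human TDP1, 400 cells/well, exposed to compounds plus 20 nM camptothecin for at least 48 h at 37 C; viability read as ATP content by CellTiter-Glo luminescence.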
# HT1080NT lethal – kills 2HG-producing HT-1080-NT fibrosarcoma cells; HT-1080-NT fibrosarcoma viability, CellTiter-Glo ATP luminescence, 48 h; Potency, µM (highest dose often 46.1 µM), for the others: at the top dose activity, negative = less viability, hits mostly cytotoxic; 1.6% of 360,000 active; AID 686970;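 note: NT is the 2HG producing partner of a matched IDH1 knockdown line; 0% = DMSO-treated cells and -100% = media-only wells without cells; nearly all actives have a fitted effect of over 55% in size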
#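 HT-1080-NT; 750 cells/well; 5% FBS RPMI; 48 h compound, 37 degrees C; CellTiter-Glo luminescence; curve fitting and curve-class assignment.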
# TDP1 cell noCPT – qHTS for Inhibitors of human tyrosyl-DNA phosphodiesterase 1 (TDP1): qHTS in cells in absence of CPT. Potency, µM (highest dose often 46.2 µM), for the others: top-dose activity change, negative = growth inhibition, actives largely listed as inhibitors. 15% of 420,000 active. DT40 Tdp1-/- hTDP1 cells, no CPT, ATP luminescence, 48 h; note: nearly all actives have a fitted effect of over 55% in size
#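 DT40 Tdp1-/-;hTDP1 cells, no CPT (DMSO vehicle only), 400 cells/well; compounds pin-transferred; ≥48 hr, 37 °C; CellTiter-Glo 30 min RT dark, luminescence read.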
# HT1080 IDH1KD tx – toxicity to HT-1080 IDH1 knockdown cells (counter line); Potency, µM (series often up to 46.1 µM), for the others: at the highest dose activity, negative = toxicity, hits mostly cytotoxic; 2% of 360,000 active; HT-1080 IDH1 knockdown viability, ATP luminescence, 48 h;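 note: 0% = DMSO wells and -100% = cell-free medium wells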
#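 Using the IDH1-knockdown HT-1080 line run in the same batch and compound series as the NT line, viability after 48 h at 37 °C was determined by CellTiter-Glo luminescence and expressed as % activity.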
# * hit, by the source's call; i = inactive; u = inconclusive; x = not tested or not shown; [ ] = remark or other dose. Compounds with a hit are over-represented: about 19% of the library has one in this group of screens. Calls come from the whole dose curve; as a rule, active = well fitted curve in the direction sought with a large enough effect; inconclusive = small, poorly fitted or top-dose-only effect, or another doubt; inactive = no such curve, though single readings can be large; an effect the other way counts as inactive or inconclusive. Unless noted, % is set by controls: 0 for no effect and ±100 for the full control effect; potency is the fitted concentration of half-maximal effect.
SMILES,KB-V1 MDR tox,KB-3-1 tox,TDP1 cell CPT,HT1080NT lethal,TDP1 cell noCPT,HT1080 IDH1KD tx
COCC(=O)N/N=C\c1ccccc1OC/C=C/c1ccccc1,i,u,u,-2%,26µM*,u
CC(C)c1ccc(NC(=O)CSc2nc(=O)n(Cc3cccnc3)c3c2CCC3)cc1,i,i,u,x,26µM*,x
COc1ccc(NC(=O)C2CCCN(S(=O)(=O)c3ccc(Cl)cc3)C2)cc1 (centres undefined),x,x,-1%,x,-1%,x
CCOc1ccc(NC(=O)CSc2nc3c(oc4ccccc43)c(=O)n2CCOC)cc1,i,i,-30%,x,-13%,x
O=C(Nc1cccc(-c2cccc(F)c2)c1)C1CCN(Cc2ccco2)CC1,i,i,u,u,u,u
CCOC(=O)c1c(C)[nH]c(CCC(=O)NCc2ccc(OC)cc2OC)c1C,x,x,u,x,16µM*,x
CCC(Sc1nc2c(sc3ccccc32)c(=O)n1CCCC(=O)NC1CCCC1)C(=O)Nc1cccc(OC)c1 (centres undefined),x,x,-7%,x,u,x
O=C(Nc1nc(-c2ccccc2)cs1)Nc1ccc(F)cc1F,u,i,9.2µM*,u,9.2µM*,u
CSc1ccc(CCNC(=O)c2ccc(-n3c(C)cc4c3CCCC4)cc2)cc1,x,x,21µM*,x,18µM*,x
OC(c1ccco1)c1nc(-c2ccc(F)c(Cl)c2)cs1 (centres undefined),i,i,u,-19%,-23%,u
COc1ccccc1-c1nccc(NC2CCNCC2)n1,x,x,-3%,x,0%,x
CC1(NC(=O)c2ccccc2)CCN(CCCc2ccccc2)C1=O (centres undefined),u,u,3.7µM*,9%,4.6µM*,12%
COc1cc(C)c2sc3ccccc3c(=O)c2c1NCCN(C)C,u,i,6.5µM*,u,5.8µM*,u
Cc1ccccc1C(=O)N1CCC[C@H]1C(=O)N1CCC[C@H]1C(=O)NCc1ccccn1,i,i,0%,19%,-13%,20%
CN(Cc1ccccc1)C(=O)c1cccc(NC(=O)Cc2ccc(NC(=O)C3CCCN(C(=O)c4ccccc4)C3)cc2)c1 (centres undefined),i,i,u,-1%,u,-1%
Cc1cccc(-c2nc(S(=O)(=O)c3ccc(Cl)cc3)c(N3CCCCCC3)o2)c1,i,i,u,x,u,x
CC1(C(=O)NCc2ccco2)Cc2c(-c3ccccc3)ccnc2O1 (centres undefined),7.3µM*,8.2µM*,2.6µM*,u,2.3µM*,u
Cc1c(C(=O)N2CC[C@@H]3CCCC[C@H]3C2)sc2ncnc(NCCc3ccccn3)c12,x,x,-12%[9.04 µM],x,u,x
COc1ccc(CNc2cccc3[nH]c(C(F)(F)F)nc23)cc1OC,i,i,u,8%,21µM*,28%
Cc1cc(/C=N/n2cnnc2)c(C)n1-c1ccc(C(=O)O)cc1,i,i,-23%,0%,7%,5%
Cc1ccc(Oc2ccc(S(=O)(=O)NCC(C)(C)N3CCOCC3)cc2)cc1,12µM*,u,-64%,-19%,-79%,-11%
Cc1ccc2nc3c(c(Nc4cccc(O)c4)c2c1)CCC3,u,u,u,18µM*,u,u
CC(C)(C)c1ccc(OCCC(=O)Nc2cccc(S(=O)(=O)NC3=NCCCCC3)c2)cc1,u,u,23µM*,u,23µM*,u

# Screening data deposited in PubChem BioAssay by National Center for Advancing Translational Sciences (NCATS).
